According to PubChem BioAssay AID1159580 (chemical genetic matrix, 2015):
The whole screen tested about 5,500 compounds, of which about 2,000 (36%) were called active. About 18% were inconclusive and are not listed. Rule as the data show it: active = normalized growth mostly below about 0.91 (no sharp cut-off); inconclusive = no clear call, values can overlap the other calls; inactive = mostly above about 0.92. The list shows a part of the results.

Assay: chemical genetic growth profiling, strain panel (AID 1159580);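 also: tested at 20 µM; growth read once vehicle control cultures reached saturation at 30 °C; 1 = growth at the plate median or of vehicle wells; lower values mean less growth of the strain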
Conditions: growth OD

Measured: normalized growth

COc1ccc2c(=O)c(CC(=O)O)coc2c1
inactive: S. cerevisiae deletion strains, locus YJR066W, strain TOR1, active compounds read low 0.902 | S. cerevisiae deletion strains, locus YJR075W, strain HOC1, active compounds read low 1.01 | S. cerevisiae deletion strains, locus YKL009W, strain mrt4, active compounds read low 0.981 | S. cerevisiae deletion strains, locus YKL068W, active compounds read low 0.993 | S. cerevisiae deletion strains, locus YKL085W, strain MDH1 (second series), active compounds read low 1.01 | S. cerevisiae deletion strains, locus YKL085W, strain MDH1, active compounds read low 1.01 | S. cerevisiae deletion strains, locus YKL160W, strain elf1, active compounds read low 1.04 | S. cerevisiae deletion strains, locus YKL190W, strain CNB1, active compounds read low 1 | S. cerevisiae deletion strains, locus YKR001C, strain vps1, active compounds read low 1.03 | S. cerevisiae deletion strains, locus YKR026C, strain gcn3, active compounds read low 0.985 | S. cerevisiae deletion strains, locus YKR091W, strain srl3, active compounds read low 0.99 | S. cerevisiae deletion strains, locus YLL001W, strain dnm1, active compounds read low 1 | S. cerevisiae deletion strains, locus YLL026W, active compounds read low 0.982 | S. cerevisiae deletion strains, locus YLL041C, strain sdh2, active compounds read low 0.98 | S. cerevisiae deletion strains, locus YLR027C, strain aat2, active compounds read low 0.977 | S. cerevisiae deletion strains, locus YLR039C, strain RIC1, active compounds read low 1.07 | S. cerevisiae deletion strains, locus YLR058C, strain SHM2, active compounds read low 0.999 | S. cerevisiae deletion strains, locus YLR102C, strain apc9, active compounds read low 0.992 | S. cerevisiae deletion strains, locus YLR113W, strain HOG1, active compounds read low 0.992 | S. cerevisiae deletion strains, locus YLR221C, strain rsa3, active compounds read low 0.966 | S. cerevisiae deletion strains, locus YLR258W, strain gsy2, active compounds read low 0.992 | S. cerevisiae deletion strains, locus YLR262C, strain YPT6 (second series), active compounds read low 1 | S. cerevisiae deletion strains, locus YLR262C, strain YPT6, active compounds read low 1.03 | S. cerevisiae deletion strains, locus YLR268W, strain sec22, active compounds read low 1.02 | S. cerevisiae deletion strains, locus YLR320W, strain mms22, active compounds read low 0.972 | S. cerevisiae deletion strains, locus YLR330W, strain CHS5, active compounds read low 1.01 | S. cerevisiae deletion strains, locus YLR342W, strain FKS1 (second series), active compounds read low 1.05 | S. cerevisiae deletion strains, locus YLR342W, strain FKS1, active compounds read low 0.989 | S. cerevisiae deletion strains, locus YLR357W, strain rsc2, active compounds read low 0.988 | S. cerevisiae deletion strains, locus YLR370C, strain arc18, active compounds read low 0.974 | S. cerevisiae deletion strains, locus YLR371W, strain rom2, active compounds read low 0.997 | S. cerevisiae deletion strains, locus YLR384C, strain iki3, active compounds read low 0.966 | S. cerevisiae deletion strains, locus YLR418C, strain cdc73, active compounds read low 0.971 | S. cerevisiae deletion strains, locus YML016C, strain PPZ1, active compounds read low 1 | S. cerevisiae deletion strains, locus YML032C, strain rad52, active compounds read low 1 | S. cerevisiae deletion strains, locus YML120C, strain ndi1, active compounds read low 1 | S. cerevisiae deletion strains, locus YML124C, strain tub3, active compounds read low 0.994 | S. cerevisiae deletion strains, locus YMR058W, strain fet3, active compounds read low 0.983 | S. cerevisiae deletion strains, locus YMR078C, strain ctf18, active compounds read low 0.992 | S. cerevisiae deletion strains, locus YMR125W, strain sto1, active compounds read low 1 | S. cerevisiae deletion strains, locus YMR129W, active compounds read low 0.985 | S. cerevisiae deletion strains, locus YMR205C, strain PFK2, active compounds read low 1.05 | S. cerevisiae deletion strains, locus YMR223W, strain ubp8, active compounds read low 0.994 | S. cerevisiae deletion strains, locus YMR231W, strain pep5, active compounds read low 0.972 | S. cerevisiae deletion strains, locus YMR307W, strain GAS1, active compounds read low 1.06 | S. cerevisiae deletion strains, locus YNL067W, strain RPL9B, active compounds read low 0.999 | S. cerevisiae deletion strains, locus YNL071W, strain lat1, active compounds read low 0.986 | S. cerevisiae deletion strains, locus YNL183C, strain NPR1, active compounds read low 0.972 | S. cerevisiae deletion strains, locus YNL209W, strain ssb2, active compounds read low 1.03 | S. cerevisiae deletion strains, locus YNL233W, strain BNI4, active compounds read low 1 | S. cerevisiae deletion strains, locus YNL248C, strain rpa49, active compounds read low 0.984 | S. cerevisiae deletion strains, locus YNL250W, strain rad50, active compounds read low 0.96 | S. cerevisiae deletion strains, locus YNL271C, strain bni1, active compounds read low 0.986 | S. cerevisiae deletion strains, locus YNL298W, strain CLA4, active compounds read low 0.992 | S. cerevisiae deletion strains, locus YNL307C, strain MCK1, active compounds read low 1 | S. cerevisiae deletion strains, locus YNL322C, strain KRE1 (second series), active compounds read low 0.969 | S. cerevisiae deletion strains, locus YNL322C, strain KRE1, active compounds read low 1 | S. cerevisiae deletion strains, locus YNR049C, strain mso1, active compounds read low 0.973 | S. cerevisiae deletion strains, locus YNR052C, strain pop2, active compounds read low 0.952 | S. cerevisiae deletion strains, locus YOL012C, strain htz1 1.05 | S. cerevisiae deletion strains, locus YOL147C, strain pex11, active compounds read low 0.991 | S. cerevisiae deletion strains, locus YOR001W, strain rrp6, active compounds read low 0.917 | S. cerevisiae deletion strains, locus YOR061W, strain CKA2, active compounds read low 1.01 | S. cerevisiae deletion strains, locus YOR069W, strain VPS5, active compounds read low 0.987 | S. cerevisiae deletion strains, locus YOR070C, strain gyp1, active compounds read low 0.981 | S. cerevisiae deletion strains, locus YOR080W, strain dia2, active compounds read low 0.981 | S. cerevisiae deletion strains, locus YOR083W, strain WHI5, active compounds read low 1.04 | S. cerevisiae deletion strains, locus YOR106W, strain vam3, active compounds read low 1.01 | S. cerevisiae deletion strains, locus YOR136W, strain idh2, active compounds read low 0.981 | S. cerevisiae deletion strains, locus YOR144C, strain elg1, active compounds read low 0.993 | S. cerevisiae deletion strains, locus YOR184W, strain ser1, active compounds read low 1.07 | S. cerevisiae deletion strains, locus YOR231W, strain MKK1, active compounds read low 1 | S. cerevisiae deletion strains, locus YOR265W, strain rbl2, active compounds read low 0.973 | S. cerevisiae deletion strains, locus YOR270C, strain vph1, active compounds read low 0.978 | S. cerevisiae deletion strains, locus YOR290C, strain snf2, active compounds read low 1.01 | S. cerevisiae deletion strains, locus YOR316C, strain cot1, active compounds read low 0.991 | S. cerevisiae deletion strains, locus YPL051W, strain arl3, active compounds read low 0.996 | S. cerevisiae deletion strains, locus YPL055C, strain LGE1, active compounds read low 1.08 | S. cerevisiae deletion strains, locus YPL078C, strain atp4, active compounds read low 1.03 | S. cerevisiae deletion strains, locus YPL106C, strain sse1, active compounds read low 1.03 | S. cerevisiae deletion strains, locus YPL240C, strain hsp82, active compounds read low 0.974 | S. cerevisiae deletion strains, locus YPL241C, strain CIN2, active compounds read low 1.01 | S. cerevisiae deletion strains, locus YPL256C, strain CLN2, active compounds read low 0.983 | S. cerevisiae deletion strains, locus YPR119W, strain clb2, active compounds read low 0.985 | S. cerevisiae deletion strains, locus YPR141C, strain kar3, active compounds read low 0.99 | S. cerevisiae deletion strains, locus YPR163C, strain tif3, active compounds read low 0.995 | S. cerevisiae deletion strains, locus YPR167C, strain met16, active compounds read low 0.976 | S. cerevisiae deletion strains, strain wtn01, active compounds read low 1.04 | S. cerevisiae strains, strain wild type, active compounds read low 1.02
